Laboratory results as given in PubChem BioAssay (Tox21).
Several values for one entry are separate records, joined by “and”; a condition that tells them apart may be missing. Equal values may be shown once. Records with an inconclusive call do not appear. A call without a number means that no potency is given here. A structure can be active in one record and inactive in another. Activity calls are given as the source filed them. Unless noted, the call rests on the fitted dose curve; in most records, active means well fitted curve in the direction sought with a large enough effect in the repeat runs; inconclusive means weak or mixed curves; inactive means no such curve, though single readings can be large; an effect the other way counts as inactive or inconclusive.

Tests used:
[1] = qHTS assay for small molecule agonists of the p53 signaling pathway (AID 651631; calls by dose curve; further: nearly all actives have a fitted effect of over 15% in size; further: potency means the concentration at half of the fitted maximal effect)
Procedure, shortened: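 HCT-116 p53RE-bla reporter line, 16 h compound treatment at 37 °C, then fluorescence after 2 h with B/G FRET substrate.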

[2] = qHTS assay for small molecules that induce genotoxicity in human embryonic kidney cells expressing luciferase-tagged ATAD5 (AID 651632); further: nearly all actives have a fitted effect of over 15% in size
Procedure, shortened: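 Luminescence read-out: after 16 hr compound exposure at 37C, ATAD5-luciferase HEK293T cells received Amplite, 30 min RT, then CCD imaging. A rise in signal marks genotoxic stress.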

[3] = qHTS assay for small molecule agonists of the p53 signaling pathway - cell viability (AID 651633; calls by dose curve;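 further: p53RE-bla HCT reporter cells with a stable beta-lactamase p53 reporter; series mostly up to about 83 µM; nearly all actives have a fitted effect of over 30% in size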)
Procedure, shortened: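 Viability counter-read: CellTiter-Glo luminescence (30 min, room temperature) in the same p53RE-bla plates. These plates had been exposed to compounds for 16 h at 37 C.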

[4] = qHTS assay for small molecules that induce genotoxicity in human embryonic kidney cells expressing luciferase-tagged ATAD5 - cell viability (AID 651634; calls by dose curve; further: nearly all actives have a fitted effect of over 25% in size)
Procedure, shortened: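 HEK293T ATAD5-luc cells, 2,000/well; compound 15.5 hr, 37C/5% CO2; CellTiter-Fluor 30 min, 37C; fluorescence read.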

[5] = qHTS assay for small molecule disruptors of the mitochondrial membrane potential - cell viability (AID 720634; calls by dose curve; further: nearly all actives have a fitted effect of over 20% in size; further: potency means the concentration at half of the fitted maximal effect;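 on activity change, negative = cytotoxicity: human HepG2 liver cancer cells; series mostly up to about 83 µM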)
Procedure, shortened: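 Luminescence from CellTiter-Glo (ATP content) gave viability in HepG2 cells, read in the same wells as the MMP dye assay after 1 hr compound exposure at 37 C.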

[6] = qHTS assay to test for compound auto fluorescence at 535 nm (green) in HepG2 cells (AID 720675)
[7] = qHTS assay to test for compound auto fluorescence at 460 nm (blue) in HEK293 cells (AID 720678)
Procedure, shortened: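 Measured: blue fluorescence (Ex 405/Em 460 nm) of compound-treated HEK293 cells, incubated overnight at 37C with 5% CO2 and scaled to triamterene equivalents.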

[8] = qHTS assay to test for compound auto fluorescence at 590 nm (red) in HEK293 cells (AID 720679)
Procedure, shortened: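 Using HEK293 cells at 2,000 per well, the screen added 23 nL of each compound after cell attachment and incubated overnight (37C, 5% CO2). The plate reader then captured red-label fluorescence, Ex/Em 540/590nm.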

[9] = qHTS assay for small molecule disruptors of the mitochondrial membrane potential (AID 720635); further: potency means the concentration at half of the fitted maximal effect
Procedure, shortened: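 Mitochondrial membrane potential tracked with Mito-MPS dye, red aggregates (ex 540/em 590 nm) against green monomers (ex 490/em 535 nm). Compound treatment 1 hr at 37C, dye 30 min in HepG2.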

[10] = qHTS assay to test for compound auto fluorescence at 590 nm (red) in HepG2 cells (AID 720674)
Procedure, shortened: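 1 hr compound incubation on HepG2 cells, 37 C, 5% CO2; plate read ex 540 nm / em 590 nm; intensities reported as Rose Bengal sodium equivalents.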

SMILES: Brc1c(Br)c(Br)c(Br)c(Br)c1Br
- activation [1]: -6.36% [at 8.3 µM] (inactive)
- activation [2]: 2.71% [at 8.08 µM] (inactive)
- activity change, negative = cytotoxicity [3]: 9.67% [at 8.08 µM] (inactive)
- activity, negative = cytotoxicity [4]: 13.6% [at 8.08 µM] (inactive)
- activity change, negative = cytotoxicity [5]: 4.11% [at 8.08 µM] (inactive)
- fluorescence, % of fluorescein control [6]: 0.0147% [at 3.72 µM] (inactive)
- fluorescence, % of triamterene [7]: 0.185% [at 3.72 µM] (inactive)
- fluorescence, % of fluorescent control [8]: -0.438% [at 3.72 µM] (inactive)

SMILES: C=CCc1cc(OC)c2c(c1)OCO2
- Potency [1]: inactive
- outcome [2]: inactive
- Potency [3]: inactive
- Potency [4]: inactive
- Potency [9]: inactive
- outcome [10]: inactive
- outcome [6]: inactive
- outcome [7]: inactive
- outcome [8]: inactive

SMILES: CN(CCO)CCO
- Potency [1]: inactive
- outcome [2]: inactive
- Potency [3]: inactive
- Potency [4]: inactive
- outcome [10]: inactive
- outcome [6]: inactive
- outcome [7]: inactive
- outcome [8]: inactive

SMILES: c1cncc([C@@H]2CCCCN2)c1
- Potency [1]: inactive
- outcome [2]: inactive
- Potency [3]: inactive
- Potency [5]: inactive
- outcome [10]: inactive
- outcome [6]: inactive
- outcome [7]: inactive

SMILES: COC(=O)[C@@H](N)CCCN/C(N)=N/[N+](=O)[O-]
- Potency [1]: inactive
- Potency [3]: inactive
- Potency [4]: inactive
- Potency [5]: inactive
- Potency [9]: inactive
- outcome [10]: inactive
- outcome [6]: inactive
- outcome [7]: inactive
- outcome [8]: inactive

SMILES: CC[C@H](N)c1ccccc1
- Potency [1]: inactive
- outcome [2]: inactive
- Potency [3]: inactive
- Potency [4]: inactive
- outcome [6]: inactive
- outcome [7]: inactive
- outcome [8]: inactive

SMILES: O=C(Cl)/C=C/C(=O)Cl
- Potency [1]: inactive
- outcome [2]: inactive
- Potency [3]: inactive
- Potency [4]: inactive
- Potency [9]: inactive
- outcome [10]: inactive
- outcome [6]: inactive
- outcome [7]: inactive
- outcome [8]: inactive

SMILES: CCOC(=O)NC(C)(C)Cc1ccc(Cl)cc1
- Potency [1]: inactive
- Potency [3]: inactive
- Potency [4]: inactive
- Potency [5]: inactive
- Potency [9]: inactive
- outcome [10]: inactive
- outcome [6]: inactive
- outcome [7]: inactive

SMILES: CCN[C@@H](C)Cc1ccccc1
- Potency [1]: inactive
- outcome [2]: inactive
- Potency [3]: inactive
- Potency [4]: inactive
- outcome [6]: inactive
- outcome [7]: inactive
- outcome [8]: inactive

SMILES: O=c1[nH]oc2c1CCNC2
- Potency [1]: inactive
- outcome [2]: inactive
- Potency [3]: inactive
- Potency [4]: inactive
- outcome [10]: inactive
- outcome [6]: inactive
- outcome [7]: inactive
- outcome [8]: inactive

SMILES: NCC1(CC(=O)O)CCCCC1
- Potency [1]: inactive
- outcome [2]: inactive
- Potency [3]: inactive
- Potency [4]: inactive
- Potency [9]: inactive
- fluorescence, relative to Rose Bengal [10]: 0.106% [at 18.6 µM] (inactive)
- fluorescence, % of fluorescein control [6]: 0.0214% [at 18.6 µM] (inactive)
- fluorescence, % of triamterene [7]: 0.0823% [at 18.6 µM] (inactive)
- fluorescence, % of fluorescent control [8]: 0.0233% [at 18.6 µM] (inactive)

SMILES: CCCCCCCCBr
- Potency [1]: inactive
- outcome [2]: inactive
- Potency [3]: inactive
- Potency [4]: inactive
- outcome [10]: inactive
- outcome [6]: inactive
- outcome [7]: inactive
- outcome [8]: inactive

SMILES: O=[N+]([O-])CCO
- Potency [1]: inactive
- outcome [2]: inactive
- Potency [3]: inactive
- Potency [4]: inactive
- outcome [10]: inactive
- outcome [6]: inactive
- outcome [7]: inactive

SMILES: Cn1c(CCCC(=O)O)nc2cc(N(CCCl)CCCl)ccc21
- Potency [1]: 26.6 µM (active)
- Potency [3]: inactive
- Potency [4]: inactive
- Potency [5]: inactive
- Potency [9]: inactive
- outcome [10]: inactive
- outcome [6]: inactive
- outcome [7]: inactive
- outcome [8]: inactive

SMILES: CCC(=O)OC1(c2ccccc2)CCN(C)CC1
- Potency [1]: inactive
- outcome [2]: inactive
- Potency [3]: inactive
- Potency [4]: inactive
- Potency [9]: inactive
- outcome [10]: inactive
- outcome [6]: inactive
- outcome [7]: inactive
- outcome [8]: inactive

SMILES: CCOC(=O)N(C)N=O
- Potency [1]: inactive
- Potency [3]: inactive
- Potency [4]: inactive
- Potency [5]: inactive
- Potency [9]: inactive
- outcome [10]: inactive
- outcome [6]: inactive
- outcome [7]: inactive
- outcome [8]: inactive

SMILES: CC(Cl)(Cl)Cl
- Potency [1]: inactive
- outcome [2]: inactive
- Potency [3]: inactive
- Potency [4]: inactive
- outcome [10]: inactive
- outcome [6]: inactive
- outcome [7]: inactive
- outcome [8]: inactive

SMILES: CCC1(CC)C(=O)C=CNC1=O
- Potency [1]: inactive
- outcome [2]: inactive
- Potency [3]: inactive
- Potency [4]: inactive
- Potency [9]: inactive
- outcome [10]: inactive
- outcome [6]: inactive
- outcome [7]: inactive
- outcome [8]: inactive

SMILES: O=C1CCCCC1Cl (stereo unspecified)
- Potency [1]: inactive
- outcome [2]: inactive
- Potency [3]: inactive
- Potency [4]: inactive
- Potency [9]: inactive
- outcome [10]: inactive
- outcome [6]: inactive
- outcome [7]: inactive
- outcome [8]: inactive

SMILES: COP(=O)(OC)O/C(C)=C/C(=O)N(C)C
- Potency [1]: inactive
- outcome [2]: inactive
- Potency [3]: inactive
- Potency [4]: inactive
- outcome [10]: inactive
- outcome [6]: inactive
- outcome [7]: inactive
- outcome [8]: inactive

SMILES: COC(=O)c1ccc(CBr)cc1
- Potency [1]: inactive
- Potency [3]: inactive
- Potency [4]: inactive
- Potency [5]: inactive
- Potency [9]: inactive
- outcome [10]: inactive
- outcome [6]: inactive
- outcome [7]: inactive

SMILES: COc1ccc2c(C(=O)c3ccc(Cl)cc3)c(C)n(CC(=O)O)c2c1
- Potency [1]: inactive
- Potency [3]: inactive
- Potency [4]: inactive
- Potency [5]: inactive
- Potency [9]: inactive
- outcome [10]: inactive
- outcome [6]: inactive
- outcome [7]: inactive
- outcome [8]: inactive

SMILES: CCCOC(=O)Cc1ccc(OCC(=O)N(CC)CC)c(OC)c1
- Potency [1]: inactive
- Potency [3]: inactive
- Potency [4]: inactive
- Potency [5]: inactive
- Potency [9]: inactive
- outcome [10]: inactive
- outcome [6]: inactive
- outcome [7]: inactive
- outcome [8]: inactive

SMILES: O=C1C2CC=CCC2C(=O)N1SC(Cl)(Cl)Cl (stereo unspecified)
- Potency [1]: 5.96 µM (active)
- outcome [2]: inactive
- Potency [3]: inactive
- Potency [5]: 29.8 µM (active) and inactive and 60.1 µM (active)
- Potency [9]: 8.41 µM (active) and 43.1 µM (active) and 8.49 µM (active)
- outcome [10]: inactive
- outcome [6]: inactive
- outcome [7]: inactive
- outcome [8]: inactive

SMILES: CNC(=O)Oc1ccccc1C(C)C
- Potency [1]: inactive
- outcome [2]: inactive
- Potency [3]: inactive
- Potency [4]: inactive
- outcome [10]: inactive
- outcome [6]: inactive
- outcome [7]: inactive
- outcome [8]: inactive

SMILES: CC(C)[N+](C)(CCC(C(N)=O)(c1ccccc1)c1ccccc1)C(C)C
- Potency [1]: inactive
- Potency [3]: inactive
- Potency [4]: inactive
- Potency [5]: inactive
- Potency [9]: inactive
- fluorescence, relative to Rose Bengal [10]: -0.328% [at 18.6 µM] (inactive)
- fluorescence, % of fluorescein control [6]: -0.0469% [at 18.6 µM] (inactive)
- fluorescence, % of triamterene [7]: 0.0132% [at 18.6 µM] (inactive)
- fluorescence, % of fluorescent control [8]: -0.12% [at 18.6 µM] (inactive)

SMILES: COC(=O)c1ccccc1CS(=O)(=O)NC(=O)Nc1nc(OC)cc(OC)n1
- Potency [1]: inactive
- outcome [2]: inactive
- Potency [3]: inactive
- Potency [4]: inactive
- outcome [6]: inactive
- outcome [7]: inactive
- outcome [8]: inactive

SMILES: C[N+]1(C)CCCCC1
- Potency [1]: inactive
- Potency [3]: inactive
- Potency [4]: inactive
- Potency [5]: inactive
- Potency [9]: inactive
- outcome [10]: inactive
- outcome [6]: inactive
- outcome [7]: inactive

SMILES: CS(=O)(=O)Cl
- Potency [1]: inactive
- outcome [2]: inactive
- Potency [3]: inactive
- Potency [4]: inactive
- Potency [9]: inactive
- outcome [10]: inactive
- outcome [6]: inactive
- outcome [7]: inactive
- outcome [8]: inactive
